Screening data (PubChem BioAssay)
The entries come from a sample that favours hits as a whole.
TbPYK inhibitor: T. brucei pyruvate kinase inhibition | TbPYK enzyme, Kinase-Glo Plus ATP luminescence, 45 min | AID 624173 | 410,000 tested, 0.12% active | Potency, µM (titrated, usually from 76.8 µM), for the others: top-dose activity, negative = inhibition, hits mostly inhibitors; also: potency is read from the fitted curve at half-maximal effect; % is scaled to controls: 0 for no effect and ±100 for the full control effect; nearly all actives have a fitted effect of over 50% in size
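Luminescent Kinase-Glo Plus end-point after 45 min room-temperature reaction of T. brucei pyruvate kinase started with 130 uM ADP (final). Buffer TEA 50 mM pH 7.2 with KCl, MgCl2, BSA, Tween-20; titration-based qHTS with fitted concentration-effect curves.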
CHX counter: counter-screen hit for Shiga toxin inhibitors, cycloheximide; 300,000 tested, 12% active; cell reporter, cycloheximide protein synthesis inhibition counterscreen; AID 2314; max response, %; in the data active = max response mostly above about 13%, no sharp cut-off; inactive = mostly below about 14%; also: read at 38.3 µM for the half of the compounds with a filed dose; 0% is about no effect
Shiga inhibitor: blocks Shiga toxin action in Vero cells; Vero cells, Shiga toxin protein synthesis inhibition reporter; 290,000 tested, 9.2% active; inhibition, % at 38.7 µM; in the data active = inhibition mostly above about 28%, no sharp cut-off; inactive = mostly below about 43%; also: 0% is about no effect
NS1 function inh: influenza NS1 inhibition; Potency, µM (titrated, usually from 46.1 µM), inactives show at the top dose activity, positive = more growth; 270,000 tested, 0.4% active; calls by dose curve; also: potency is read from the fitted curve at half-maximal effect; actives are rising curves; nearly all actives have a fitted effect of over 50% in size
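S. cerevisiae expressing influenza A NS1, grown in glucose, washed, then diluted 1:100 into pH 6.0 -URA galactose medium with 23 nl compound. Growth recovery read as OD600; NS1-free strain serves as control.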
SARS PLP yeast: SARS-CoV PLP inhibition in yeast. 330,000 tested, 0.19% active. S. cerevisiae expressing SARS-CoV PLpro, growth rescue. Potency, µM (highest dose often 32.9 µM), inactives show at the top dose activity, positive = growth rescue, usual class: activators; calls by dose curve; also: potency is read from the fitted curve at half-maximal effect; 0% is about no effect; nearly all actives have a fitted effect of over 55% in size
LmPK inh: blocks Leishmania mexicana pyruvate kinase activity; AID 1721; Potency, µM (doses to about 57.5 µM), inactives show top-dose activity change, negative = inhibition, most hits filed as inhibitors; 290,000 tested, 0.37% active; purified LmPK, Kinase-Glo ATP luminescence, 1 h; Q27686; also: potency is read from the fitted curve at half-maximal effect; % is scaled to controls: 0 for no effect and ±100 for the full control effect
Target sequence (Q27686 whole entry, looked up): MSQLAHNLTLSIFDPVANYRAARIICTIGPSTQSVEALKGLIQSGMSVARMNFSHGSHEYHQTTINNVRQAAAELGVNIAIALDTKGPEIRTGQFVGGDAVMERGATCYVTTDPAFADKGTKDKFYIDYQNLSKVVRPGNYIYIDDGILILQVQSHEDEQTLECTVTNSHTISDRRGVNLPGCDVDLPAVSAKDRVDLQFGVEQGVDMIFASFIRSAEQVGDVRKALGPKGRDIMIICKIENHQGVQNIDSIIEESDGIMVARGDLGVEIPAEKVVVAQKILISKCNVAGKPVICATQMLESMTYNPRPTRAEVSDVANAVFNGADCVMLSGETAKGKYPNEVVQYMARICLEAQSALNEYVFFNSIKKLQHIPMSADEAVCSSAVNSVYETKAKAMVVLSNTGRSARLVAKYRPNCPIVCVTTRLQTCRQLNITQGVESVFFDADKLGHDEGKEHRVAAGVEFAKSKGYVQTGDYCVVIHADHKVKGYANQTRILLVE
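In 50 mM imidazole pH 7.2 with 7 mM MgCl2, LmPK (0.1 nM) turned over PEP (0.5 mM) and ADP (0.1 mM) for 1 h at room temperature. Luciferase read-out of ATP.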
LmPK confirm: Blocks LmPK activity, confirmation assay | purified LmPK, Kinase-Glo ATP luminescence, 1 h | shares compounds with LmPK inh | Potency, µM (top dose mostly 57.5 µM), without a hit: top-dose activity change, negative = inhibition, usual class: inhibitors | 150 tested, 40% active;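 active = compounds giving a full or partial concentration-response curve, as inhibitors or activators; inconclusive = weak, top-dose-only or unclear curve responses; inactive = no response at any tested dose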
The depositor's hits bear a star; ? = inconclusive; / = no result given; [ ] = dose if it differs, or a comment. Unless noted, calls follow the shape of the dose curve; as a rule, active = well fitted curve in the direction sought with a large enough effect; inconclusive = small, poorly fitted or top-dose-only effect, or another doubt; inactive = no such curve, though single readings can be large; an effect the other way counts as inactive or inconclusive.

SMILES	TbPYK inhibitor	CHX counter	Shiga inhibitor	NS1 function inh	SARS PLP yeast	LmPK inh	LmPK confirm
Cc1ccc(S(=O)(=O)N2CCN(Cc3ccccc3C(F)(F)F)CC2)cc1	-11.0%	1.8	-3.5	-22.8%	-18.7%	-8.4%	3.5%
CC[C@@](C)(NS(=O)(=O)OCC(Cl)(Cl)Cl)c1ccccc1	-0.2%	-1.0	-4.5	-35.2%	-3.4%	1.0%	/
O=C1C=CC(=O)N1CCCCCCN1C(=O)C=CC1=O	10µM*	-8.8	-18.6	-44.3%	-95.8%	?	?
CN=c1scc(-c2ccco2)n1/N=C/c1ccc(O)c(O)c1	-14.1%	3.9	15.8	/	-3.5%	5.62µM*	?
O=C(Nc1cccc(F)c1)/C(=C\c1ccco1)NC(=O)c1ccco1	-21.0%	-1.7	4.9	-2.4%	?	-10.4%	/
CCOc1ccc(/C=N/NC(=O)COc2ccccc2-c2ccccc2)cc1	2.0%	0.8	-25.1	19.3%	-6.8%	3.5%	1.1%
COc1cc(NC(=O)C2CCN(S(=O)(=O)c3c(C)noc3/C=C/c3cccs3)CC2)cc(OC)c1	1.1%	/	/	/	/	/	/
Cc1ccc(S(=O)(=O)/N=C2/C=C(Sc3ncn[nH]3)C(=O)c3ccccc32)c(C)c1	/	19.4*	16.2	-23.7%	-78.0%	7.94µM*	?
Cc1ccc(S(=O)(=O)/N=C2/C=C(Sc3ncn[nH]3)C(=O)c3ccccc32)cc1	7.94µM*	33.0*	51.0	-31.5%	-75.4%	7.08µM*	4.61µM*
COc1ccc(OC)c(-c2cc(C(=O)NC3CCCC3)c3ccccc3n2)c1	-2.1%	-1.8	17.4	-1.9%	?	-3.2%	/
CCOC(=O)c1ccc(NC(=O)Nc2ccc3c4c(cccc24)C(=O)N3CC)cc1	-12.4%	-1.3	-32.9	-14.9%	0.3%	2.1%	2.0%
COC(=O)c1ccc(Nc2nc(C)cc(C)n2)cc1	-2.8%	6.4	15.0	-34.8%	5.3%	-4.6%	-5.3%
CC(C)[C@H](N)c1nnc(SCc2ccc(Cl)cc2)o1	-0.4%	-3.9	-12.4	8.3%	2.8%	-0.9%	-2.0%
CCC1CCCN1Cn1cnc2c([nH]c3ccc(OC)cc32)c1=O (stereo unspecified)	-9.0%	4.8	18.9	-4.9%	0.9%	1.3%	/
COc1ccc([C@H]2CC(=O)C=C(c3ccc(C)c(F)c3)C2)cc1	-6.6%	/	/	/	0.6%	/	/
CCCNC(=O)C1(C)CCN(Cc2ccc(C(=O)OCC)cc2)C1 (stereo unspecified)	-3.2%	/	/	/	/	/	/
CC(=O)Nc1ccc(N/C=C/C(=O)c2ccc(Cl)cc2)cc1	-2.0%	11.7	27.1	22.9%	7.1%	2.9%	/
O=C1C(c2cc(=O)c3ccccc3[nH]2)=C(O)c2ccccc21	8.91µM*	41.9*	136.7*	10.8%	-16.4%	3.98µM*	?
O=C(Nc1nc2ccccc2[nH]1)c1ccccc1F	?	-8.8	-22.8	-14.9%	-31.6%	3.16µM*	6.51µM*
CC(=O)Nc1cccc(NC(=O)CSc2ccc(-c3ccccn3)nn2)c1	-3.7%	5.8	31.5	/	?	-11.1%	/
COn1c(SCc2ccc(Cl)cc2)nc2ccccc2c1=O	-24.8%	-4.1	19.5	-47.4%	-16.4%	7.7%	1.8%
CN(Cc1cccc(-n2cccn2)c1)Cc1cn(C)nc1-c1ccccc1F	-0.5%	-2.4	14.3	-3.3%	0.1%	-5.3%	-6.6%
CC1CCCCN1S(=O)(=O)c1ccc(C(=O)Nc2sc3c(c2C(N)=O)CC(C)(C)NC3(C)C)cc1 (stereo unspecified)	1.9%	/	/	/	/	/	/
O=C(CSc1ccc2nnc(CCNC(=O)c3ccccc3)n2n1)Nc1ccccc1	-1.8%	-1.9	-11.9	/	-1.2%	5.6%[11.5 µM]	/
O=C(NCC1CC1)Nc1cccc(C(F)(F)F)c1	-16.2%	2.6	17.1	-8.9%	-4.2%	7.8%	/
SMILES	TbPYK inhibitor	CHX counter	Shiga inhibitor	NS1 function inh	SARS PLP yeast	LmPK inh	LmPK confirm
CC(C)(C)c1ccc(CN(Cc2ccco2)Cc2nnnn2C2CCCC2)cc1	6.6%	1.2	67.9	16.6%	-2.4%	-5.1%	-2.7%
COc1ccc(OC)c(Nc2ccc(Nc3cc(OC)ccc3OC)nn2)c1	-2.6%	-4.0	-6.1	17.2%	-10.1%	0.7%	/
NC(=O)CCN1CCN(C(=O)c2ccc3nc(Cc4cccc(Cl)c4)oc3c2)CC1	-0.9%	1.6	-14.0	-7.9%	-1.0%	-0.2%	/
CCOc1ccc(NC(=O)Nc2ccccc2C(N)=O)cc1	-15.4%	29.4*	45.8*	-1.3%	-3.7%	3.16µM*	10.3µM*
COc1ccc(C(=O)Nc2ccc(NC(=O)c3ccco3)cc2)cc1	-9.1%	-6.3	29.2	-3.5%	-3.5%	4.5%	/
O=C(O)c1cccc(-c2ccc3c(c2)OCO3)c1	-2.6%	10.2	3.3	-66.5%	-2.9%	-0.1%	/
O=C(Cn1ccc([N+](=O)[O-])n1)N1CCCCCC1	-7.8%	10.4	-3.1	/	0.8%	5.1%	/
O=C(c1ccccc1)N1N=C(c2cccs2)CC1c1ccccc1O (stereo unspecified)	-6.7%	-1.7	10.9	-59.1%	-9.4%	7.4%	/
O=C(COC(=O)CSc1ccccc1)NC1CCS(=O)(=O)C1 (stereo unspecified)	-7.3%	/	/	/	/	/	/
NS(=O)(=O)c1cc(Br)c(N=Nc2ccc(O)c3ncccc23)c(Br)c1	/	/	/	2.6%	/	/	/
Cc1ccc(Cn2nnc3c(=O)[nH]c(C4CCCN(C(=O)Nc5ccc(F)cc5F)C4)nc32)cc1 (stereo unspecified)	0.2%	-3.6	-11.9	?	1.3%	8.7%	7.2%
Cc1cccc2cc3c(N)c(C#N)sc3nc12	-19.2%	12.0	17.6	-14.3%	-0.8%	5.4%	/
Cc1ccsc1C(=O)Nc1nc2ccccc2[nH]1	?	27.8*	74.6*	-32.7%	-3.9%	2.82µM*	20.6µM*
COc1ccc(C(=O)Nc2scc(-c3ccc(Cl)cc3Cl)c2C(N)=O)cc1	4.0%	43.7*	153.4*	7.9%	7.6%	5.1%	0.3%
Cc1ccccc1NC(=O)Cc1nc(COC(=O)CC(C)c2ccccc2)cs1 (stereo unspecified)	-2.7%	/	/	/	2.3%	/	/
Oc1ccccc1/C=N/Nc1nn[nH]n1	-12.9%	-3.5	15.0	5.4%	0.2%	-11.9%	/
CCOC(=O)Cc1csc(NC(=S)NC(=O)c2ccc([N+](=O)[O-])cc2)n1	-2.7%	2.3	4.0	9.8%	6.0%	7.08µM*	?
O=C(Nc1cccc(-c2cn3c(n2)SCC3)c1)c1ccc(Br)o1	2.0%	16.6	28.6	/	-2.8%	5.5%	/
COc1ccc(/C(O)=C2/C(=O)C(=O)N(Cc3cccnc3)C2c2ccco2)cc1OC (stereo unspecified)	0.1%	12.2	7.8	-4.6%	1.1%	-0.3%	3.7%
CCOc1ccc(NC(=O)CC2C(=O)N(c3cccc(C)c3)C(=O)N2Cc2ccco2)cc1 (stereo unspecified)	-4.5%	/	/	/	/	/	/
COc1ccccc1CNC(=O)C(C)n1c(=O)cc(C(F)(F)F)c2c(C)nn(C)c21 (stereo unspecified)	-2.3%	/	/	/	/	/	/
COc1ccc(C(=O)Nc2cccc(OC)c2)cc1	?	57.7*	91.3*	-49.6%	-12.7%	?	?
O=CN/C=C/c1cc(O)ccc1O	-21.0%	4.4	9.8	-0.9%	0.8%	4.47µM*	?
